Results: PubChem BioAssay AID1835 (Johns Hopkins Ion Channel Center, 2009)
Screen size: about 2,400 compounds; about 750 (31%) were called active. This is one part of the list. A number with no mark means an inactive call.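 How the source made its calls: active means median signal gain over dofetilide-blocked control wells reaching their mean plus 3 SD, so readout 1 at least 0; inactive means the rest.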

What follows are compounds tested against Voltage-gated inwardly rectifying potassium channel KCNH2 (Homo sapiens) (UniProt Q12809) (assay: hERG protection against dofetilide inhibition, confirmation, cell-based, thallium flux, duplicate retest, dofetilide IC70 (AID 1835)). Conditions: hERG cell line, FluxOR thallium flux, dofetilide-blocked; at 10 µM; active compounds read high.
Sequence of Voltage-gated inwardly rectifying potassium channel KCNH2 (Homo sapiens) (Q12809 whole entry, looked up): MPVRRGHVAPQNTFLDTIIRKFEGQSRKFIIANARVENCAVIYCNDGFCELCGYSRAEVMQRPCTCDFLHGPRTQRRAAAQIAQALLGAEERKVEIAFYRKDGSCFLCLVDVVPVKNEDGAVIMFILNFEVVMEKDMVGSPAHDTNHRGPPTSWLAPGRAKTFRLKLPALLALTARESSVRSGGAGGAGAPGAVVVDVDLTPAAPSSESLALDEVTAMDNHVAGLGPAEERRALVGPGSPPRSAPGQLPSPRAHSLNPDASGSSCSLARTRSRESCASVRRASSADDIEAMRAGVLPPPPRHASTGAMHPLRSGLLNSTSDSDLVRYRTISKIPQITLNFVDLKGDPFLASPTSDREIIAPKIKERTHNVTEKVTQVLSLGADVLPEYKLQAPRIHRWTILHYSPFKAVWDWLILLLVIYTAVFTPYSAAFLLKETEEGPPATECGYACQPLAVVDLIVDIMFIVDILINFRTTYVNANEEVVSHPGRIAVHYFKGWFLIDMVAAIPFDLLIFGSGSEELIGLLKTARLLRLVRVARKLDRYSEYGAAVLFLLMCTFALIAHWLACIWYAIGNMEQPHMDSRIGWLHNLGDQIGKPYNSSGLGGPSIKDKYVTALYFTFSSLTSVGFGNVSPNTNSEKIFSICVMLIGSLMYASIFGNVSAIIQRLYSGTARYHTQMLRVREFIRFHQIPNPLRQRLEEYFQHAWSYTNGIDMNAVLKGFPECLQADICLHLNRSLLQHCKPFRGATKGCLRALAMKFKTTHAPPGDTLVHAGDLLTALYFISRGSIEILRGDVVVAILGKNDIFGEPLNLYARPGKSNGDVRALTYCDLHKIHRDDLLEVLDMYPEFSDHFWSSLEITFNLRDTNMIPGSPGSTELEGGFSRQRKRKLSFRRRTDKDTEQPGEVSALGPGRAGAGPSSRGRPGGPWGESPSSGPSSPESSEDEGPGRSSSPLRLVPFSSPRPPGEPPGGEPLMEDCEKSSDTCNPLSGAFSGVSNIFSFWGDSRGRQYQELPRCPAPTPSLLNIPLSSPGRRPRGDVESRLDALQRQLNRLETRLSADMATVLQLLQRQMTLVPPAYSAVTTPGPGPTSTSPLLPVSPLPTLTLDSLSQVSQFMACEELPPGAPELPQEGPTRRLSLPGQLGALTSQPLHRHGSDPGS

With `CC/C(=C\C=C\[C@@H]1C=C[C@@H]2CCC[C@H]2[C@@H]1C(=O)c1ccc[nH]1)[C@@H]1O[C@@H]([C@@H](C)C(=O)O)CC[C@@H]1C` the activity increase over dofetilide control, less the hit threshold was 128% (active).
In the case of `CCOC(=O)c1c(NS(=O)(=O)c2ccccc2)n(CCCOC)c2nc3ccccc3nc12`, the activity increase over dofetilide control, less the hit threshold is reported as 65% (active).
In the case of `N#CC1=C(N)Oc2c(c(=O)oc3ccccc23)C1c1cccnc1` (stereo unspecified), the activity increase over dofetilide control, less the hit threshold is reported as 8% (active).
`O=c1c2cc(Br)ccc2[nH]c(=S)n1-c1ccccc1` was tested, and the activity increase over dofetilide control, less the hit threshold was 2% (active).

Point of comparison: `COc1ccc2c3c1OC1C(O)C=CC4C(C2)[N+](C)(C)CCC341` (stereo unspecified), activity increase over dofetilide control -2%. Against it:
- Cc1nc2ccccc2c(=O)n1-c1cc([N+](=O)[O-])cc([N+](=O)[O-])c1 — lower, -26%
- CC(=NCc1ccco1)c1c(O)n(-c2ccc(C)cc2)c(=O)[nH]c1=O — lower, -19%
- COc1ccc(-c2nc(CSCC(=O)N3CCC4(CC3)OCCO4)c(C)o2)cc1OC — lower, -23%
- CCCCn1c(O)c(C(CC)=Nc2ccc(OCC)cc2)c(=O)[nH]c1=O — lower, -23%
- NS(=O)(=O)c1ccc(-c2ccc(C=C3C(=O)NC(=O)NC3=O)o2)cc1 — the same, -2%
- Cc1ccc(-n2c(O)c(/C=N/Nc3ccccc3)c(=O)[nH]c2=O)cc1C — lower, -5%
- O=C1NC(=O)N(Cc2ccccc2Cl)C(=O)/C1=C/N1CCOCC1 — lower, -7%
- O=C1NC(=O)C(=Cc2ccc(-c3ccc(Cl)cc3)o2)C(=O)N1 — higher, -1%
- CN1C(=O)C(Cc2ccc3c(c2)OCO3)C(=O)N(C)C1=O — lower, -15%
- CCCCN1C(=O)/C(=C/c2ccc(N3CCCCCC3)cc2)C(=O)NC1=S — lower, -4%
- O=C1NC(=O)C(=Cc2ccc(-c3cc(Cl)ccc3[N+](=O)[O-])o2)C(=O)N1 — lower, -20%
- NC(=O)Cn1cc(C(=O)c2ccccc2F)c2ccccc21 — lower, -9%
- CC(=NCc1ccco1)c1c(O)n(C)c(=O)n(C)c1=O — lower, -12%
- CC1N=C(c2ccccc2Cl)c2cc(Br)ccc2NC1=O (stereo unspecified) — lower, -24%
- COc1ccc(OC)c(N2C(=O)/C(=C/c3ccco3)C(=O)NC2=S)c1 — higher, 0%
- O=C1NC(=O)N(c2ccccc2)C(=O)/C1=C/c1ccc(Sc2ccccc2)o1 — lower, -6%
- O=C1NC(=O)N(CCNc2ncc(C(F)(F)F)cc2Cl)C(=O)C1Cc1ccc(Cl)cc1 (stereo unspecified) — lower, -11%
- COc1ccccc1N1CCN(Cc2ccc(F)cc2)CC1 — lower, -10%

With `O=C(Cn1ncc2c3ccccc3n(Cc3ccccc3F)c2c1=O)N1CCC2(CC1)OCCO2` the activity increase over dofetilide control was 2% (active).
`O=c1[nH]c(=S)[nH]c(O)c1N=Nc1ccc(S(=O)(=O)N2CCc3ccccc32)cc1` was tested, and the activity increase over dofetilide control was 25% (active).
In the case of `O=c1[nH]c(=S)[nH]c(O)c1/C=C1/C=c2ccccc2=N1`, the activity increase over dofetilide control is reported as 14% (active).
In the case of `C=CCn1c(O)c(/C=C2/C=c3ccccc3=N2)c(=O)[nH]c1=S`, the activity increase over dofetilide control is reported as 96% (active).
With `O=C(O)CCC(=O)NCCC1=c2ccccc2=N/C1=C\c1c(O)n(Cc2ccc(F)cc2)c(=S)[nH]c1=O` the activity increase over dofetilide control was 11% (active).
For `C=CCN1C(=O)/C(=C/c2ccc(Br)s2)C(=O)NC1=S`, the activity increase over dofetilide control was 8% (active).
`CN1C(=O)/C(=C\c2ccc(Br)s2)C(=O)NC1=S` was tested, and the activity increase over dofetilide control was 26% (active).
With `CN1C(=O)/C(=C/c2ccc(Cl)s2)C(=O)NC1=S` the activity increase over dofetilide control was 12% (active).
`O=c1[nH]c(O)c(/C=C2/C=CC(c3cc(Cl)ccc3Cl)=N2)c(=O)[nH]1` was tested, and the activity increase over dofetilide control was 30% (active).
In the case of `Cc1ccccc1N1C(=O)/C(=C/c2ccco2)C(=O)NC1=S`, the activity increase over dofetilide control is reported as 14% (active).
In the case of `O=C1NC(=S)N(c2ccc(F)cc2)C(=O)/C1=C/c1ccco1`, the activity increase over dofetilide control is reported as 4% (active).
`Cc1ccc(/C=C2\C(=O)NC(=S)N(c3ccc(F)cc3)C2=O)s1` was tested, and the activity increase over dofetilide control was 5% (active).

Point of comparison: `O=C(COc1ccc(Br)cc1)N1CCN(Cc2ccc3c(c2)OCO3)CC1`, activity increase over dofetilide control, less the hit threshold -12%. Against it:
- CCCc1[nH]nc2c1C1(C(=O)N(Cc3ccccc3)c3ccccc31)C(C(=O)OC)=C(N)O2 (stereo unspecified) — lower, -35%
- CCOC(=O)Cn1cc([N+](=O)[O-])nc1[N+](=O)[O-] — lower, -18%
- O=C1CC(=O)N(c2cccc(C(F)(F)F)c2)C(=O)N1 — lower, -15%
- Cc1ccc(S(=O)(=O)NC(Cc2cnc[nH]2)C(=O)O)cc1 (stereo unspecified) — higher, -7%
- Oc1ccc(CC2(N3CCCC3)CCCCC2)cc1 — lower, -14%
- CC(C)(C)c1ccc(OC(=O)N2CCCCC2)cc1 — lower, -16%
- O=S(=O)(c1ccccc1)N1CCCCC1c1cccnc1 (stereo unspecified) — lower, -17%
- Oc1cccc2cccnc12 — higher, -5%
- N#CCCn1cc(C(=O)Nc2ccccc2Cl)c(-c2ccc(F)cc2)n1 — lower, -14%
- O=c1c2ccccc2[nH]c(=S)n1-c1ccc2c(c1)OCCO2 — lower, -26%
- CN1CCN(CC#CCOc2ccc(Cl)cc2)CC1 — higher, -9%
- C1CCC2S[C@H]3CCCCC3NC2C1 (stereo partly specified) — lower, -17%
- O=C(O)c1c[nH]c2ccc(S(=O)(=O)N(CCCl)CCCl)cc12 — higher, -11%
- CN1CCCCC1c1ccc(-c2cccnc2)nc1 (stereo unspecified) — lower, -15%
- COc1ccc(CN2CCCC(C(=O)c3sccc3C)C2)cc1O (stereo unspecified) — lower, -21%
- COc1cccc(OC)c1C(=O)Nc1nc(N)n(-c2ccccc2)n1 — lower, -22%
- CCn1nc(/C=C/c2ccccc2)nc2c(=O)n(C)c(=O)nc1-2 — lower, -22%
- CN(C)C(=O)O/N=C(\N)COc1ccc(C(C)(C)C)cc1 — lower, -17%
- NCCc1ccc(S(N)(=O)=O)cc1 — lower, -18%
- COc1ccc2c(c1)/C(=C/c1cnc[nH]1)C(=O)N2 — higher, -6%
